# Laboratory results: PubChem BioAssay (NCI)
# The panel holds about 83,000 compounds, 20% with a hit somewhere; the sample as a whole holds those more often.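 How to read the values: 0–100, growth inhibition (40 = 60% inhibited); 0, no net growth; -100 to 0, cell death (-40 = 40% of starting cells died; -100 = all dead).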 Values without a mark were called inactive. Activity calls are given as the source filed them. Rule for the calls: active = growth percent below 10; inactive = the rest.
# Test system: HL-60(TB) leukemia
# Test: NCI-60 one-dose screen, 48 h (100 = growth as untreated, 0 = no growth, -100 = all killed)
# Conditions: 10 µM unless noted
row,Compound,growth
1,N=C(N)c1ccc(-c2ccc(-c3ccccc3)s2)cc1,-34.2% (active)
2,O=C1/C=C/[C@@H](O)[C@@H]2C[C@@H](O)C[C@H]2/C=C/CCC[C@H](CCc2ccc(C(F)(F)F)cc2)O1,-10.1% (active)
3,Cc1ccc(S(=O)(=O)NCN2C(=O)c3ccccc3C2=O)cc1,106%
4,CC(C)CCC[C@@H](C)[C@H]1CC[C@H]2[C@@H](Nc3ccc(O)cc3)CCC[C@]12C,39.2%
5,CNc1nc(S(=O)c2ccc(C#N)cc2)nc2ccccc12 (stereo not given),79.9%
6,COc1cc(NC(C)CCCN2C(=O)c3ccccc3C2=O)c2nccc(C)c2c1OC (stereo not given),9.5% (active)
7,O=C1ON=[N+](c2ccc(Cc3ccc([N+]4=NOC(=O)C4CN4CCOCC4)cc3)cc2)C1CN1CCOCC1 (stereo not given),86.4%
8,BrC1CC(Br)c2c1c1c(c3c2C(Br)CC3Br)C(Br)CC1Br (stereo not given),55.7%
9,O=C(/C=C/c1ccccc1)n1c(-c2ccccc2)nc2ccccc21,101%
10,COc1ccc2c(c1OC)CO[C@@H]2[C@H]1c2c(cc3c(c2OC)OCO3)CCN1S(=O)(=O)c1cn(C)cn1,-0.0238% (active)
11,CNS(=O)(=O)c1ccc(Cl)c(Cl)c1,137%
12,COc1ccc(CNc2nc3ccccc3c3c(=O)c4ccccc4sc23)cc1OC,98.9%
13,COc1ccc2c3c(c(OCCCN(C)C)nc2c1)-c1ccc(Cl)cc1C3=O,70.7%
14,CC(CCN1CCN(CCC(C)CC(C)(C)C)C1CC(C)CC(C)(C)C)CC(C)(C)C (stereo not given),97.8%
15,COC(=O)/C(CCC=C(C)C)=C1\[C@@H](OC(C)=O)C[C@@]2(C)[C@H]1C[C@@H](O)[C@H]1[C@@]3(C)CC[C@H](NCCO)[C@@H](C)[C@@H]3CC[C@@]12C,96.4%
16,COC(=O)[C@H]1CCCN1C(=O)[C@H]1CCCN1C(=O)[C@@H](Cc1c[nH]c2ccccc12)NC(=S)Nc1cc(C(F)(F)F)cc(C(F)(F)F)c1,31.2%
17,Cc1cccc(CNc2c3ccccc3nc3ccccc23)c1,12.5%
18,CCC(=O)N1C/C(=C/c2ccc(OC)cc2)C(=O)/C(=C/c2ccc(OC)cc2)C1,25.1%
19,NC(=N\N=C\c1ccccc1O)/C(N)=N/N=C/c1ccccc1O,69.5%
20,C=C1c2c(C)nn(-c3ccc(NC(C)=O)cc3)c2N(C)C23CC1C1(C)c4c(C)nn(-c5ccc(NC(C)=O)cc5)c4N(C)C(C)(CC12)C3 (stereo not given),-20.6% (active)

row,Compound,growth
1,COC(=O)c1[nH]cnc1/N=N/N(C)CCO,86.5%
2,C#CC(C)(O)[C@@H]1C[C@H](CC(=O)O)C1(C)C (stereo not given in full),113%
3,COc1cc(/C=N/Nc2ncnc3c2c(C)nn3-c2ccc(F)cc2)ccc1O,98.3%
4,CCC1(/C=N/NC(N)=S)NC(=O)NC1=O (stereo not given),111%
5,O=C1Nc2ccccc2/C1=N/N=C/c1c[nH]c2ccccc12,86.2%
6,CCOc1ccc(C(CN2CCOCC2)C(C)=O)cc1OC (stereo not given),84.7%
7,Clc1ccc(C(/C=C/c2sc(Cl)nc2Cl)=N/Nc2cc(Cl)cc(Cl)c2)cc1,99.4%
8,CCCCC/C=C/C/C=C/CCCCCCCC1=NC(C)(C)CN1C(C)C,13.7%
9,COc1cc(-c2nn(-c3ccc(Br)cc3)cc2C(=O)O)ccc1O,82.8%
10,Oc1[nH]c2ccc(Cl)cc2c1/C=c1/ccc2c(c1)N=C(c1cc(F)cc(F)c1)N=2,70.1%
11,S=c1[nH]nc(-c2cc3ccc2CCc2ccc(cc2)CC3)n1C1CC1,106%
12,CCOC(=O)c1csc(NC(=O)COc2cccc(/C=C3\Oc4cc(OC)ccc4C3=O)c2)n1,61.3%
13,CN(C)CCCN(Cc1ccccc1O)C(=S)Nc1ccc(Cl)cc1,103%
14,O=C(O)COc1ccc(Cl)cc1C1CCCCC1,116%
15,O=C(/C=C/c1cn(-c2ccccc2)nc1-c1ccccc1)CCC(=O)NO,98.3%
16,C=C1CCC2C3(C)COC(c4ccc(SC)cc4)OC3CCC2(C)C1C/C=C1/C(=O)OCC1O (stereo not given),-12.1% (active)
17,C=C1CCC2C3(C)COC(c4ccccc4)OC3CCC2(C)C1/C=C/C1=CCOC1=O (stereo not given),0.949% (active)
18,O=S(=O)(NCCNc1nccc(-c2c(-c3cccc(F)c3)nc3occn23)n1)c1ccc(Br)cc1,103%
19,CCn1c(SCCc2ccccc2)nnc1-c1nn(-c2ccc(Cl)cc2Cl)c(-c2ccc(Cl)cc2)c1C,67.8%
20,CC1CCN(Cc2ccc(NC(=O)c3cc4ccc5cccnc5c4[nH]3)cc2)CC1,11.5%
